Where “and” joins values, the source holds several entries; their conditions need not be identical. Equal entries are not always repeated. Records with an inconclusive call do not appear. The source holds several records for some structures; these can differ, active in one and inactive in another. Calls of active or inactive are those of the source. The call rests on the fitted dose curve; in most records, active means well fitted inhibition curve with a large enough effect in the repeat runs; inconclusive means weak or mixed curves; inactive means flat fitted curve, though single readings scatter.
target: Luciferin 4-monooxygenase (Photinus pyralis) (UniProt P08659); assay: qHTS assay to identify small molecule inhibitors of firefly luciferase (AID 1224835); further: nearly all actives have a fitted effect of over 25% in size; settings: purified P. pyralis luciferase, luminescence inhibition; series mostly up to 115 µM; activity change, negative = inhibition: at the top concentration
Sequence (P08659 whole entry, looked up): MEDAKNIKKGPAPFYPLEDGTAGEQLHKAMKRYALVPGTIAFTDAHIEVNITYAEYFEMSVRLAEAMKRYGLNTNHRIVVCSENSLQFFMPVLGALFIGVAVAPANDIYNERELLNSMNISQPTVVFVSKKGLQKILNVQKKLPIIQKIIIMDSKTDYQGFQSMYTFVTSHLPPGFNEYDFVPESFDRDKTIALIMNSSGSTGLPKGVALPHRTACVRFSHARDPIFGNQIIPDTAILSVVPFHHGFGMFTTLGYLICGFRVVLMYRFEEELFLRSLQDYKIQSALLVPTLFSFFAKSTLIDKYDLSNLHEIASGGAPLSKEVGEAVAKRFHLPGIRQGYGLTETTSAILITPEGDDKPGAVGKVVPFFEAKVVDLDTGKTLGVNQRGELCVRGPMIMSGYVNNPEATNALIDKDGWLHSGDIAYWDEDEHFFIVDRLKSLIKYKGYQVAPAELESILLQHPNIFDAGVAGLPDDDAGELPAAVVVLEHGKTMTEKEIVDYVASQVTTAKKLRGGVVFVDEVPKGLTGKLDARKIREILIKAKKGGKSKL
Description: U.S. Tox21 Program National Center for Advancing Translational Sciences [NCATS] NIH Chemical Genomics Center [NCGC] U.S. Environmental Protection Agency [EPA] National Institutes of Environmental Health Sciences [NIEHS] National Toxicology Program [NTP] U.S. Food and Drug Administration [FDA] Tox21 Assay Overview: Firefly (Photinus pyralis) luciferase is one of the most commonly used transcriptional reporters. Firefly luciferase reporter-gene assays are generally considered one of the most sensitive assay types (Wood, 1995; Wood, 1998). However, it was initially observed, in 1991, by Thompson et al., that compounds that resemble the substrates of firefly luciferase (FLuc) can act as competitive inhibitors of the enzyme, and that these compounds, upon interaction with luciferase in the cell, can actually stabilize the protein and increase its half-life. Previous profiling work by other groups to determine the prevalence of compounds that affect FLuc enzymatic activity (PubChem AID 411) identified that ~3% of the MLSMR library (then at ~72K) inhibited FLuc. […] Thus the Tox21 10K library is profiled for activity against FLuc using a biochemical assay of purified FLuc and KM concentrations of FLuc substrates (D-luciferin and ATP).
These assay plates were then treated with 23nL of compound or DMSO using a Kalypsys pin tool, which allows for delivery of a 6-point interplate titration of each compound to the assay plate (quantitative HTS.) 1 uL of firefly luciferase mix (containing 50 mM Tris acetate, pH 7.6, 0.04 uM P. pyralis luciferase, 0.01% Tween, 0.05% BSA and dH2O) was then delivered by FRD to each well. Luciferase activity was then measured using a ViewLux CCD imager.
On the % scale 0 is the no-effect control and ±100 the full control effect.

Row | SMILES | Potency | activity change, negative = inhibition
1 | O=Nc1ccc(Nc2ccccc2)cc1 | 35.8 µM (active) and 39.9 µM (active) | –
2 | CCN1CCCC1CNC(=O)c1cc(S(=O)(=O)CC)c(N)cc1OC (stereo not given) | – | 3.31% [at 52.9 µM] (inactive)
3 | CCCCCCCCCCCCc1ccccc1O | inactive | –
4 | CC(COc1ccccc1)N(CCCl)Cc1ccccc1 (stereo not given) | inactive | –
5 | COc1nc(C)nc(Cl)c1NC1=NCCN1 | – | 1.79% [at 52.9 µM] (inactive)
6 | Cc1occc(=O)c1OC(=O)C(C)C | – | -0.264% (inactive)
7 | O=C(Oc1ccccc1)c1ccccc1O | 31.9 µM (active) and 22.4 µM (active) | –
8 | CC(=O)C1=C(C)[C@@H]2C[C@@]3(C1)[C@H](C)CC[C@H]3C2(C)C | inactive | –
9 | CCCC(=O)c1ccccc1 | – | 0.264% (inactive)
10 | CC(C)(c1ccccc1)c1ccc(Nc2ccc(C(C)(C)c3ccccc3)cc2)cc1 | – | 0.161% (inactive)
11 | CC(C)CCOCc1ccccc1 | – | -1.34% (inactive)
12 | CC(C)(C)c1ccc(O)c(C(C)(C)C)c1 | inactive | –
13 | COC(=O)c1cccc(C(=O)OC)c1 | inactive | –
14 | CC(C)CCOC(=O)c1ccc(N(C)C)cc1 | 3.47 µM (active) | –
15 | CC(=O)O[C@]1(C(C)=O)CC[C@H]2[C@@H]3C[C@H](C)C4=CC(=O)CC[C@]4(C)[C@H]3CC[C@@]21C | inactive | –
16 | COc1ccc(COC(C)=O)cc1 | inactive | –
17 | c1ccc2cc3c(ccc4ccccc43)cc2c1 | 5.66 µM (active) and 8.94 µM (active) | –
18 | NNCCc1ccccc1 | 25.3 µM (active) and inactive | –
19 | CC(C)(C)c1cc(C(C)(C)C)c(O)c(C(C)(C)C)c1 | inactive | –
20 | Cc1cc(OCCOCC[N+](C)(C)Cc2ccccc2)ccc1C(C)(C)CC(C)(C)C | inactive | –

Row | SMILES | Potency | activity change, negative = inhibition
21 | CC(C)(O)CCC(C)(C)O | – | 0.256% (inactive)
22 | C=CS(=O)(=O)O | – | 0.931% (inactive)
23 | CCCCCC(=O)O[C@]1(C(C)=O)CC[C@H]2[C@@H]3CCC4=CC(=O)CC[C@]4(C)[C@H]3CC[C@@]21C | inactive | –
24 | CCC(C)(C)C(=O)O[C@H]1C[C@@H](C)C=C2C=C[C@H](C)[C@H](CC[C@@H]3C[C@@H](O)CC(=O)O3)[C@H]21 | inactive | –
25 | Cc1cc(C2(c3cc(C)c(O)cc3C)OS(=O)(=O)c3ccccc32)c(C)cc1O | 35.6 µM (active) | –
26 | OCCOCCN1CCN(C(c2ccccc2)c2ccc(Cl)cc2)CC1 (stereo not given) | inactive and 27.5 µM (active) | –
27 | CN1C(=O)c2ccc([N+](=O)[O-])cc2C1=O | – | 3.05% (inactive)
28 | O=C1NCC2(CCN(CCc3ccccc3)CC2)O1 | – | -5.72% [at 52.9 µM] (inactive)
29 | COc1ccc(Cc2cnc(N)nc2N)cc1OC | – | 6.9% [at 52.9 µM] (inactive)
30 | CC(=O)OCCOCCOCCOC(C)=O | inactive | –
31 | C=CC(=O)OCCCCCCOC(=O)C=C | inactive | –
32 | O=c1n(CC2CO2)c(=O)n(CC2CO2)c(=O)n1CC1CO1 (stereo not given) | inactive | –
33 | O=C1Nc2ccccc2C1(c1ccc(O)cc1)c1ccc(O)cc1 | inactive | –
34 | O=C(O[C@@H]1Cc2c(O)cc(O)cc2O[C@@H]1c1cc(O)c(O)c(O)c1)c1cc(O)c(O)c(O)c1 | 25.3 µM (active) and 38.5 µM (active) | –
35 | Cc1cc(Cc2cc(C)cc(C(C)(C)C)c2O)c(O)c(C(C)(C)C)c1 | inactive | –
36 | NC12CC3CC(CC(C3)C1)C2 | – | 1.89% [at 52.9 µM] (inactive)
37 | COC(=O)[C@H]1[C@H]2C[C@@H]3c4[nH]c5cc(OC)ccc5c4CCN3C[C@H]2C[C@@H](OC(=O)c2cc(OC)c(OC)c(OC)c2)[C@@H]1OC | inactive | –
38 | O=C(O)CP(=O)(O)O | – | -1.74% [at 52.9 µM] (inactive)
39 | CC(=O)N[C@@H](CS)C(=O)O | inactive | –
40 | OCC(CO)N[C@H]1C[C@](O)(CO)[C@@H](O)[C@H](O)[C@H]1O | – | -2.27% [at 52.9 µM] (inactive)
